Inconclusive results are not listed. Activity calls are given as the source filed them. The call rests on the fitted dose curve; in most records, active means well fitted curve in the direction sought with a large enough effect; inconclusive means small, poorly fitted or top-dose-only effect, or another doubt; inactive means no such curve, though single readings can be large; an effect the other way counts as inactive or inconclusive.
Assays:
[1] = qHTS of pediatric cancer cell lines to identify multiple opportunities for drug repurposing: Primary screen for BT-12 cells (AID 1347101);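 further: plate controls were DMSO for no effect and bortezomib positive control for full effect; nearly all actives have a fitted effect of over 25% in size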
Procedure, shortened: (§1)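 Cells (500-1,000/well) rested 5 h, then received compounds for 48 h; metabolically active cells were measured by CellTiter-Glo luminescence. Final concentrations spanned up to 46 µM (MIPE, 11-point) or 0.59 nM-46 µM (NPC, 8-point) in primary screens, 11-point in follow-ups.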

[2] = qHTS of pediatric cancer cell lines to identify multiple opportunities for drug repurposing: Primary screen for Rh18 cells (AID 1347102); further: on the % scale 0 is the no-effect control and ±100 the full control effect; nearly all actives have a fitted effect of over 65% in size
Procedure, shortened: (§2)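 Viability after 48 h compound treatment at 37C, 500-1,000 cells/well, read as ATP luminescence with CellTiter-Glo. Primary screens used 11-point (MIPE, 0.78 nM-46 µM) or 8-point (NPC, 0.59 nM-46 µM) final concentrations; follow-up screens used 11-point dilutions.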

[3] = qHTS of pediatric cancer cell lines to identify multiple opportunities for drug repurposing: Primary screen for OHS-50 cells (AID 1347103);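 further: plate controls were DMSO neutral control for no effect and bortezomib positive control for full effect; nearly all actives have a fitted effect of over 40% in size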
Procedure, shortened: as §1

[4] = qHTS of pediatric cancer cell lines to identify multiple opportunities for drug repurposing: Primary screen for RD cells (AID 1347104);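 further: plate controls were DMSO for no effect and bortezomib for full effect; nearly all actives have a fitted effect of over 55% in size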
Procedure, shortened: (§3)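 ATP-based luminescence (CellTiter-Glo) quantifies viability after a 48-hour exposure. Compounds are dosed across 8 or 11 final concentrations; DMSO and 2.3 µM bortezomib serve as controls.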

[5] = qHTS of pediatric cancer cell lines to identify multiple opportunities for drug repurposing: Primary screen for MG 63 (6-TG R) cells (AID 1347105); further: on the % scale 0 is the no-effect control and ±100 the full control effect; nearly all actives have a fitted effect of over 50% in size
Procedure, shortened: as §3

[6] = qHTS of pediatric cancer cell lines to identify multiple opportunities for drug repurposing: Primary screen for control Hh wild type fibroblast cells (AID 1347106);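 further: series mostly up to about 46 µM; on the % scale 0 is the no-effect control and ±100 the full control effect; a drop in luminescence marks cytotoxicity and a rise apparent proliferation; nearly all actives have a fitted effect of over 55% in size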
Procedure, shortened: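 Cells (500-1,000/well) in growth media were settled 5 h at 37 degrees C, then given compounds for 48 h. Viability was read as CellTiter-Glo luminescence. Primary runs used MIPE at 11 points (0.78 nM-46 µM) and NPC at 8 points (0.59 nM-46 µM); follow-ups used 11 points.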

[7] = qHTS of pediatric cancer cell lines to identify multiple opportunities for drug repurposing: Primary screen for Rh30 cells (AID 1347107); further: series mostly up to about 46 µM; on the % scale 0 is the no-effect control and ±100 the full control effect; nearly all actives have a fitted effect of over 75% in size
Procedure, shortened: as §2

[8] = qHTS of pediatric cancer cell lines to identify multiple opportunities for drug repurposing: Primary screen for Rh41 cells (AID 1347108);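 further: series mostly up to about 46 µM; luminescence drop marks cytotoxic hits; nearly all actives have a fitted effect of over 70% in size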
Procedure, shortened: as §3

CSc1ccc(C(=O)c2[nH]c(=O)[nH]c2C)cc1
inactive: Potency [1] | Potency [2] | Potency [3] | Potency [4] | Potency [5] | outcome [6] | Potency [7] | Potency [8]

Cc1nnc(SCC2=C(C(=O)O)N3C(=O)[C@@H](NC(=O)Cn4cnnn4)[C@H]3SC2)s1
inactive: Potency [1] | Potency [2] | Potency [3] | Potency [4] | Potency [5] | outcome [6] | Potency [7]

CCCN(CCC)CCc1cccc2c1CC(=O)N2
inactive: Potency [1] | Potency [2] | Potency [3] | Potency [4] | Potency [5] | outcome [6] | Potency [7] | Potency [8]

CC(C(=O)O)c1ccc(CC2CCCC2=O)cc1 (stereo not given)
inactive: Potency [1] | Potency [2] | Potency [3] | Potency [4] | Potency [5] | outcome [6] | Potency [7] | Potency [8]

Cc1ccc(S(=O)(=O)NC(=O)NN2CCCCCC2)cc1
inactive: Potency [1] | Potency [2] | Potency [3] | Potency [4] | Potency [5] | outcome [6] | Potency [7]

CO[C@@]1(NC(=O)CSCC#N)C(=O)N2C(C(=O)O)=C(CSc3nnnn3C)CS[C@@H]21
inactive: Potency [1] | Potency [2] | Potency [3] | Potency [4] | Potency [5] | outcome [6] | Potency [7]

CCN(CC)CC(=O)Nc1c(C)cccc1C
inactive: Potency [1] | Potency [2] | Potency [3] | Potency [4] | Potency [5] | outcome [6] | Potency [7] | Potency [8]

CCc1c(C)[nH]c2c1C(=O)C(CN1CCOCC1)CC2 (stereo not given)
inactive: Potency [1] | Potency [2] | Potency [3] | Potency [4] | Potency [5] | outcome [6] | Potency [7] | Potency [8]

CNC1(C)C2CCC(C2)C1(C)C (stereo not given)
inactive: Potency [1] | Potency [2] | Potency [3] | Potency [4] | Potency [5] | outcome [6] | Potency [7]

CCCN(CCC)C(=O)C(CCC(=O)O)NC(=O)c1ccccc1 (stereo not given)
inactive: Potency [1] | Potency [2] | Potency [3] | Potency [4] | Potency [5] | outcome [6] | Potency [7] | Potency [8]

CN1CCN(CC(=O)N2c3ccccc3C(=O)Nc3cccnc32)CC1
inactive: activity change, negative = cytotoxic [1] 5.59% [at 6.03 µM] | activity change, negative = cytotoxic [2] 9.39% [at 4.84 µM] | activity change, negative = cytotoxic [3] 7.59% [at 6.18 µM] | activity change, negative = cytotoxic [4] 6.71% [at 4.84 µM] | activity change, negative = cytotoxic [5] 3.64% [at 4.84 µM] | activity change, negative = cytotoxic [6] 2.83% [at 4.84 µM] | activity change, negative = cytotoxic [7] 18% [at 4.84 µM] | activity change, negative = cytotoxic [8] 19.3% [at 4.84 µM]

O=C(O)CN(CCOCCOCCN(CC(=O)O)CC(=O)O)CC(=O)O
inactive: activity change, negative = cytotoxic [1] 8.07% [at 0.745 µM] | activity change, negative = cytotoxic [2] 14.5% [at 0.597 µM] | activity change, negative = cytotoxic [3] 12.9% [at 0.73 µM] | activity change, negative = cytotoxic [4] 10.3% [at 0.597 µM] | activity change, negative = cytotoxic [5] -8.72% [at 0.597 µM] | activity change, negative = cytotoxic [6] 5.93% [at 0.597 µM] | activity change, negative = cytotoxic [7] 25.4% [at 0.597 µM]

CN(C)C(=O)Oc1cccc([N+](C)(C)C)c1
inactive: Potency [1] | Potency [2] | Potency [3] | Potency [4] | Potency [5] | outcome [6] | Potency [7]

COCCc1ccc(OCC(O)CNC(C)C)cc1 (stereo not given)
inactive: Potency [1] | Potency [2] | Potency [3] | Potency [4] | Potency [5] | outcome [6] | Potency [7] | Potency [8]

C[C@@H](O)[C@H]1C(=O)N2C(C(=O)O)=C(SCCN=CN)C[C@H]12
inactive: Potency [1] | Potency [2] | Potency [3] | Potency [4] | Potency [5] | outcome [6] | Potency [7] | Potency [8]

Cc1ccc(=O)n(-c2ccccc2)c1
inactive: Potency [1] | Potency [2] | Potency [3] | Potency [4] | Potency [5] | outcome [6] | Potency [7] | Potency [8]

CCN(CC)CCNC(=O)c1cc(S(C)(=O)=O)ccc1OC
inactive: Potency [1] | Potency [2] | Potency [3] | Potency [4] | Potency [5] | outcome [6] | Potency [7] | Potency [8]

NS(=O)(=O)c1cc2c(cc1Cl)NC(C1CC3C=CC1C3)NS2(=O)=O (stereo not given)
inactive: Potency [1] | Potency [2] | Potency [3] | Potency [4] | Potency [5] | outcome [6] | Potency [7]

C[C@]12CCC(=O)C=C1CC[C@@H]1[C@@H]2C(=O)C[C@@]2(C)[C@H]1CC[C@]2(O)C(=O)CO
inactive: Potency [1] | Potency [2] | Potency [3] | Potency [4] | Potency [5] | outcome [6] | Potency [7] | Potency [8]

CCN(Cc1ccncc1)C(=O)C(CO)c1ccccc1 (stereo not given)
inactive: Potency [1] | Potency [2] | Potency [3] | Potency [4] | Potency [5] | outcome [6] | Potency [7]

CCN(CC)CCNC(=O)c1ccc(NC(C)=O)cc1
inactive: Potency [1] | Potency [2] | Potency [3] | Potency [4] | Potency [5] | outcome [6] | Potency [7] | Potency [8]

O=C(O)CP(=O)(O)O
inactive: Potency [1] | Potency [2] | Potency [3] | Potency [4] | Potency [5] | outcome [6] | Potency [7]

COc1ccc([C@@H]2Sc3ccccc3N(CCN(C)C)C(=O)[C@@H]2OC(C)=O)cc1
inactive: Potency [1] | Potency [2] | Potency [3] | Potency [4] | Potency [5] | outcome [6] | Potency [7] | Potency [8]

Source: PubChem BioAssay (NCATS)
